# Screen size: about 94,000 compounds; about 410 (0.44%) were called active.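 Rule for the calls: active = inhibition above about 30% together with a positive call from visual inspection of the well image (limit read from the data); inconclusive = inhibition above a set limit but visual check negative; inactive = inhibition not above a set limit, visual check negative.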 The full list was thinned out, with actives kept by preference.
# Experiment: inhibitors of IL-1B driven NFkB p65 nuclear import, primary screen, imaging, HUVEC, IL-1B stimulus, high-content imaging (AID 796);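 note: nuclear over cytoplasmic p65 intensity ratio measured by imaging; 0% = IL-1B stimulated DMSO wells and 100% = unstimulated DMSO wells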
# Conditions: HUVEC IL-1B NFkB p65 nuclear translocation imaging; at 2 µM; active compounds read high
row,Compound,inhibition
1,COC(=O)c1ccc(C(=O)OC)c(NC(=S)N2CCCCC2)c1,8.4% (inactive)
2,CSCCC(C(=O)NC1=NCCS1)N1C(=O)c2ccccc2C1=O (stereo not drawn),-15.1% (inactive)
3,O=C(Nc1ncc2c(n1)-c1ccccc1OC2)c1ccc(Cl)cc1,3.3% (inactive)
4,c1ccc(-n2nc3ccccc3n2)cc1,18% (inactive)
5,Cc1c(C(=O)CN2CCOCC2)[nH]c2ccccc12,-7.9% (inactive)
6,CCOCc1nnc(NC(=O)CSc2ccc(C)cc2)s1,3.5% (inactive)
7,c1cncc(-c2nnc3n2C2(CCCCC2)Cc2ccccc2-3)c1,-4.9% (inactive)
8,Cc1cc(C)cc(N(CC(=O)Nc2c(C)n(C)n(-c3ccccc3)c2=O)S(C)(=O)=O)c1,-3.1% (inactive)
9,CC1CCCCC1NC(=O)C1CCCN1S(=O)(=O)c1cccc2nsnc12 (stereo not drawn),-27% (inactive)
10,COC(=O)Nc1c(C)n(C)n(-c2ccccc2)c1=O,-18.8% (inactive)
11,O=C(CSCc1c(F)cccc1Cl)NCC1CCCO1 (stereo not drawn),-1.4% (inactive)
12,O=C(COc1ccc2ccccc2c1)N1CCN(C(=O)c2cccs2)CC1,12.1% (inactive)
13,Cc1nn(C)c(Oc2ccc(Cl)cc2)c1C=O,-7.4% (inactive)
14,Cc1cc(NC(=O)c2cccc(N3C(=O)CCC3=O)c2)no1,-4.7% (inactive)
15,O=C1c2ccccc2C(=O)N1CCC(c1ccccc1)c1ccco1 (stereo not drawn),-2.1% (inactive)
16,CN(C)/C=C(\C#N)C(=O)c1cccnc1Oc1cccc(F)c1,-5.1% (inactive)
17,CC(=O)Nc1ccc(N2C(=O)C3C4CC(=O)C(c5ccccc54)C3C2=O)cc1 (stereo not drawn),4.6% (inactive)
18,COc1ccc(S(=O)(=O)N2CCOCC2)c(C)c1C,-1.9% (inactive)
19,CC(C)CNS(=O)(=O)c1ccc(OCC(=O)Nc2ccc3c(c2)OCO3)c(Cl)c1,-10.8% (inactive)
20,COC(=O)Nc1sc2nc(C)cc(C)c2c1-n1cccc1,8.1% (inactive)
21,Cc1ccc(S(=O)(=O)c2c(COC(=O)c3cccc(Cl)c3)c(-c3ccccc3)nn2C)cc1,-7.8% (inactive)
22,Cc1ccc(C)n1-c1ccncc1,34.7% (active)
23,CC1(C)CC(=O)C=C(NCCN2CCNCC2)C1,-15.8% (inactive)
24,O=C(/C=C/Sc1ncn[nH]1)c1ccc(Cl)cc1,47.7% (active)
25,Nc1ccc(-c2sc(N)nc2-c2ccccc2)cc1,1.6% (inactive)

row,Compound,inhibition
1,CCc1ccc(/C=N/NC(=O)c2ccc(OC3CCCC3)cc2)s1,0.3% (inactive)
2,CCn1c2ccccc2c2cc(NC(=O)C/C(C)=N/NC(=O)c3ccccc3N)ccc21,-8.3% (inactive)
3,O=C(Oc1ccc([N+](=O)[O-])cc1)c1ccc2ccccc2n1,1.7% (inactive)
4,Cc1ccc(/C=N/NC(=O)C(NC(=O)c2ccccc2)c2n[nH]c(=O)c3ccccc23)cc1 (stereo not drawn),-3.6% (inactive)
5,Cc1cccc(-n2nc3c(c2NC(=O)c2ccc(Br)o2)CSC3)c1C,0% (inactive)
6,COc1ccccc1NC(=O)/C=C/C(N)=O,43.6% (active)
7,O=S(=O)(c1ccc(Br)cc1)n1ccc2ccccc21,5.3% (inactive)
8,O=C(NCCCCCCCCCNC(=O)C(F)(F)F)C(F)(F)F,8.3% (inactive)
9,CN(C(=O)CSc1nc(C2CC2)nc2ccccc12)c1nc(-c2ccccc2)cs1,6.8% (inactive)
10,Cc1ccc(-n2nc(N)c3c(=O)oc(N(C)C)nc32)cc1,-5.7% (inactive)
11,CCOC(=O)c1cc(NC(=O)c2ccc(Cl)cc2)c(=O)oc1-c1ccccc1,-5.2% (inactive)
12,CCOC(=O)COc1cc(OCC(=O)OCC)c2c(=O)cc(-c3ccccc3)oc2c1,5.4% (inactive)
13,CCC(C)NC(=O)C1CCCN(C(=O)NC2CCCCC2)C1 (stereo not drawn),-6.5% (inactive)
14,C=CCn1c(COc2ccccc2)nnc1SCC(=O)NCC(=O)OCC,-6.1% (inactive)
15,COc1cc(C(=O)NC(=S)NCc2ccco2)cc(OC)c1OC,-3.4% (inactive)
16,Cc1cc(C)c([N+](=O)[O-])cc1-c1ccc(/C=N/NC(=O)c2nonc2N)o1,-17.6% (inactive)
17,Cn1c(C(=O)OC(C(=O)NC2CCCCC2)c2ccccn2)cc2sccc21 (stereo not drawn),-1.9% (inactive)
18,COc1ccc(F)cc1S(=O)(=O)Nc1ccc2c(c1)OCO2,-3.1% (inactive)
19,CC(=O)c1cn(CCCCCCCCCCn2cc(C(C)=O)c(=O)[nH]c2=O)c(=O)[nH]c1=O,-1.7% (inactive)
20,Cc1cc(=O)oc2cc(OC(C)C(=O)Nc3ccc(N4CCOCC4)cc3)ccc12 (stereo not drawn),22.6% (inactive)
21,CC(N)C12CC3CC(CC(O)(C3)C1)C2 (stereo not drawn),-22.4% (inactive)
22,COc1ccccc1OCc1nc2ccccc2s1,9.7% (inactive)
23,CCOc1ccc(NC(=O)C2CCCN(C(=O)Nc3ccccc3)C2)cc1 (stereo not drawn),5.5% (inactive)
24,CC(C)(C)NC(=O)COc1ccc(CNc2ccc3[nH]c(=O)[nH]c3c2)cc1,6.7% (inactive)
25,O=C(CSc1nc(C2CC2)nc2ccccc12)Nc1ccc2c(c1)OCCO2,4.6% (inactive)

row,Compound,inhibition
1,Nc1ccccc1SCc1cc([N+](=O)[O-])cc2c1OCOC2,-1.6% (inactive)
2,Cc1cccc(NC(=O)c2cc(N3C(=O)CCC3=O)ccc2Cl)n1,32.1% (active)
3,COc1ccc(C(=O)NN(C)c2nc(-c3ccccc3)cc(C)c2S(C)(=O)=O)cc1,-10.1% (inactive)
4,Cn1c(CC(=O)Nc2ccccc2)nnc1SCC(=O)c1ccccc1,92% (active)
5,Cc1ccc(C(=O)/C=C/c2c(C)nn(-c3ccccc3)c2Cl)cc1,15.3% (inactive)
6,CCOc1ccc(Nc2nc(Cc3nnc(SCC(=O)NC4CCCC4)n3C)cs2)cc1,-8.9% (inactive)
7,O=C(Cn1cncn1)N/N=C/c1c2ccccc2cc2ccccc12,10.3% (inactive)
8,N#Cc1ccc(-c2ccc(F)cc2)nc1Sc1ccccc1,0% (inactive)
9,Cn1c(CO)cnc1SCc1ccccc1,-4.6% (inactive)
10,Cc1ccc(S(=O)(=O)N(CC(=O)N/N=C/c2ccc(F)cc2)c2cccc3cccnc23)cc1,9.5% (inactive)
11,O=C(Nc1nnc(CCOCCOCCc2nnc(NC(=O)c3ccco3)s2)s1)c1ccco1,2.1% (inactive)
12,COc1ccc(C(=O)Oc2cc(/C=N/NS(=O)(=O)c3ccc(C)cc3)ccc2OC)cc1,-13.4% (inactive)
13,CN(C)c1ccnc(Oc2ccc(F)cc2)c1C#N,-4.4% (inactive)
14,c1ccc(C(c2ccccc2)N2CCN(Cc3nnnn3C3CCCCC3)CC2)cc1,10.8% (inactive)
15,C=CCN1C(=O)C(Cc2cccc(Cl)c2)S/C1=N/N=C/c1ccco1 (stereo not drawn),6.5% (inactive)
16,CC1(C)CC(=O)C=C(NCCCNC2CCCCC2)C1,0% (inactive)
17,CSc1ccccc1-c1nnc(-c2ccc(Cl)cc2)o1,-15.4% (inactive)
18,CCC(C)NC(=O)c1ccccc1NC(=O)c1ccccc1N(C)S(C)(=O)=O (stereo not drawn),-10.8% (inactive)
19,COc1ccccc1NC(=S)NC(=O)C(C)C,13.7% (inactive)
20,CN1CC(c2ccccc2)C2(COc3ccccc3C2=O)C12C(=O)Nc1ccccc12 (stereo not drawn),-0.2% (inactive)
21,O=C(COc1ccc(Cl)cc1)NCCC1=CCCCC1,1.3% (inactive)
22,COC(CNC(=O)Cn1ncc2ccsc2c1=O)OC,-11.2% (inactive)
23,CNC(=S)NNC(=O)c1sccc1OCc1ccccc1,-4% (inactive)
24,O=C(CSc1nnc(Cn2cnc3ccccc32)o1)c1ccccc1,98.8% (active)
25,COc1ccc(Cc2nnc(SCC(=O)c3cccc([N+](=O)[O-])c3)n2C)cc1,-8.8% (inactive)

row,Compound,inhibition
1,O=S(=O)(c1cccc2nonc12)N1CCN(c2cccc(Cl)c2)CC1,-0.1% (inactive)
2,CC(C)(CNC(=O)c1cc(=O)[nH]c2ccccc12)N1CCOCC1,31% (active)
3,O=S(=O)(/N=C(/Nc1ccccn1)c1ccccc1)c1ccc(Cl)cc1,-20.6% (inactive)
4,COc1cc(C(=S)N2CCOCC2)cc(OC)c1OC(=O)c1cc([N+](=O)[O-])cc([N+](=O)[O-])c1,2.4% (inactive)
5,Cc1ccccc1NC(=O)Cc1nnc(SCC(=O)N2CCN(c3ccccc3)CC2)n1C,-36.6% (inactive)
6,CCCc1ccc(-c2c(C)sc(NC(=O)c3ccnn3C)c2C#N)cc1,3.3% (inactive)
7,COc1cc(/C=N/O)cc(Br)c1OCc1cccc(Cl)c1,-0.3% (inactive)
8,O=C(CN1CCCCCC1)Nc1ccc(Br)cc1Br,5.3% (inactive)
9,CCOCC(=O)Nc1sc2c(c1C(=O)OCC)CCCC2,31.1% (active)
10,CCOC(=O)CNC(=O)CSc1nc2cccnc2n1CC,-2.1% (inactive)
11,CCOC(=O)c1c(N=CN(C)C)c(C#N)c2n1CCCC2,10.8% (inactive)
12,Cc1ccc(S(=O)(=O)N(C)C2(C)CCS(=O)(=O)C2)cc1 (stereo not drawn),-19.1% (inactive)
13,CN(C)/C=C(\C#N)C(=O)c1cccnc1Oc1ccc(F)cc1F,5.5% (inactive)
14,Cc1cccc(COc2ccccc2/C=N/Nc2ccc([N+](=O)[O-])cc2)c1,-18.1% (inactive)
15,Cc1ccc(-n2nc3c(c2NC(=O)c2ccc4c(c2)OCO4)CSC3)c(C)c1,36% (active)
16,CN(NC(=O)c1ccccc1)c1nc2ccccc2nc1C(F)(F)F,12.5% (inactive)
17,O=C(Nc1nnc(SCc2c(Cl)cccc2Cl)s1)C1CCCO1 (stereo not drawn),6.6% (inactive)
18,CCOC(=O)c1c(NC(=O)CSc2nnc(C)c(=O)[nH]2)sc2c1CCC2,7.7% (inactive)
19,COc1ccc(C(=O)c2c(C)oc3cc([N+](=O)[O-])c(O)c([N+](=O)[O-])c23)cc1,-48.7% (inactive)
20,COc1ccc(NC(=O)CSc2nc(NS(=O)(=O)c3ccc(C)cc3)cc(=O)[nH]2)cc1,0.1% (inactive)
21,CCOC(=O)C1Sc2[nH]c(=O)sc2C(c2ccc(Cl)cc2)C1C(=O)OCC (stereo not drawn),-11% (inactive)
22,CC(C)c1ccc(N2CCN(C(=O)c3ccccc3NC(=O)/C=C(\C(=O)O)c3ccccc3)CC2)cc1,-24.1% (inactive)
23,CCCCNc1ccc(C(=O)Nc2cccc(C)n2)cc1[N+](=O)[O-],-3.1% (inactive)

# Source: PubChem BioAssay AID796 (Columbia University Molecular Screening Center, 2007)
